KDM5B inhibitor: inhibitors of human KDM5B histone demethylase; Q9UGL1; Potency, µM (series often up to 57.7 µM), actives largely listed as inhibitors; AID 1347165; hit rate 2.6% among 220,000; KDM5B demethylase, FDH-coupled NADH fluorescence (FDH is formaldehyde dehydrogenase); active = well fitted inhibition curve with a large enough effect; also: 0% is about no effect; nearly all actives have a fitted effect of over 70% in size
Target sequence (Q9UGL1 whole entry, looked up): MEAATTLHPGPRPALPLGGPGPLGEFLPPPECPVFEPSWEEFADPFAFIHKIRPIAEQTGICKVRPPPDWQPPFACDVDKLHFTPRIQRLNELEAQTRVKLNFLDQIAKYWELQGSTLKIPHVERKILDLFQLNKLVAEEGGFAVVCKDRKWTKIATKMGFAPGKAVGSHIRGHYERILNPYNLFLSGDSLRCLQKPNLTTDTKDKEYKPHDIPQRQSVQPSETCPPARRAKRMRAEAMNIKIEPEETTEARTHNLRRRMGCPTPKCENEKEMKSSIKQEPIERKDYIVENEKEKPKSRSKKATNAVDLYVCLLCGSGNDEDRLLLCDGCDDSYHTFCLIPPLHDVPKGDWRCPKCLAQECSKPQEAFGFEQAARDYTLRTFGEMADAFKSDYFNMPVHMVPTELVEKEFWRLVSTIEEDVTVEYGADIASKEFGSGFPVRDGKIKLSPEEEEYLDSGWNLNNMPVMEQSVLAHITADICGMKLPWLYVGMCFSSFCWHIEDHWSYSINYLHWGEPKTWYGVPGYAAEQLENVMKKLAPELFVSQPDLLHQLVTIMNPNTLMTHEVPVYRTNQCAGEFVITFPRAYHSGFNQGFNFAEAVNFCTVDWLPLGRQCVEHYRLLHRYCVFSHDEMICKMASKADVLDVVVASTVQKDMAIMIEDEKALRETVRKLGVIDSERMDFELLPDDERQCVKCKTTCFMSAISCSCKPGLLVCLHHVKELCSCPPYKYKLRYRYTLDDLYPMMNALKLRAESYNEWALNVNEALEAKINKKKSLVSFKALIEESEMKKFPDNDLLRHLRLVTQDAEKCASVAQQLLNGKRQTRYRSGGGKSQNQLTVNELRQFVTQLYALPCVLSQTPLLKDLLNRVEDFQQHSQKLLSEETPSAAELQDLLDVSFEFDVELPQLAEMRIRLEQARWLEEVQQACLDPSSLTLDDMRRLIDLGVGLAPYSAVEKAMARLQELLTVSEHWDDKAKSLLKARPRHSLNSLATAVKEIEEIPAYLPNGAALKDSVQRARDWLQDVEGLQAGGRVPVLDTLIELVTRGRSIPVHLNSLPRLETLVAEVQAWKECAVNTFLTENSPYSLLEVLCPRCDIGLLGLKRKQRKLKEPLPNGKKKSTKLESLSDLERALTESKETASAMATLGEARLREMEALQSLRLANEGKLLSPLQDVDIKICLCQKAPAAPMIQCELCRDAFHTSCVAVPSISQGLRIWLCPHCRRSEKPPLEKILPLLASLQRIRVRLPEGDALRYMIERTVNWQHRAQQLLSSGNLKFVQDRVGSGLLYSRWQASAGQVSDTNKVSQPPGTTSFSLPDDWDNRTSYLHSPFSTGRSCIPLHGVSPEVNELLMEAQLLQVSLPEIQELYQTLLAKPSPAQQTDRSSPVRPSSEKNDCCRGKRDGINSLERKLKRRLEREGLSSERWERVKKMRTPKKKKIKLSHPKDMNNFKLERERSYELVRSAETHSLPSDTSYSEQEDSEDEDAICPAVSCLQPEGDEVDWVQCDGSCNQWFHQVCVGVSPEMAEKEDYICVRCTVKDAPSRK
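Here, H3K4me3 peptide (12.5 µM in substrate mix) is demethylated by KDM5BΔAP, 200 nM final, after 10 min compound exposure. Formaldehyde product is coupled through FDH (0.25 U/mL in mix) to NADH fluorescence; 30-min ΔRFU feeds dose-response curves.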
* marks the source's active call; other numbers are inactive results; i = inactive. This is one part of a sample in which hits are shown more often than they occur. Potency is read from the fitted curve at half-maximal effect.

SMILES	KDM5B inhibitor
CC1C(c2ccc(F)cc2)=[N+]([O-])C(C)(C(=O)c2ccccc2)N1O (stereo not given)	i
CCC(CC)NC1CC1	i
O=C(c1ccccc1)N1C[C@@H]2C[C@H](C1)c1c(-c3ccccc3F)ccc(=O)n1C2	i
COc1ccc(-c2cc([C@H]3CN4CC[C@H]3C[C@@H]4CN)nc(C)n2)cc1OC	40µM*
Cc1ccc(C(=O)NC[C@H]2C[C@@H]3CCN2C[C@@H]3c2cc(-c3ccccc3Br)nc(C)n2)cc1	i
Cc1ccc2c(c1)C(Cc1nc3ccccc3c(=O)n1-c1ccc(Cl)cc1)C(=O)N2 (stereo not given)	i
COc1cccc(-c2cnc3[nH]cc(CC(=O)N4CCN(C)CC4)c3c2)c1	35µM*
COc1cc2c(cc1OCc1ccncc1)NC(=O)C21CCN(Cc2ccccc2O)CC1	i
Cc1nc(-c2ccco2)cc([C@H]2CN3CC[C@H]2C[C@@H]3CNC(=O)NC2CCCCC2)n1	32µM*
COc1ccc2c(c1)C1(CCN(C(=O)COc3ccc(Cl)cc3)C1)C(=O)N2C (stereo not given)	i
Clc1ccc(-n2nnnc2C2(NC3CCCCC3)CCCCC2)cc1	i
COCC(=O)NC[C@H]1C[C@@H]2CCN1C[C@@H]2c1cc(-c2ccccc2OC)nc(C)n1	35µM*
CC(=O)NC[C@H]1C[C@@H]2CCN1C[C@@H]2c1cc(-c2ccc(F)cc2)nc(C)n1	i
Cc1ccc(NC(=O)CN2CCN(C(=O)Cc3c[nH]c4ccccc34)CC2)cc1	i
Cc1ccccc1-c1ccc2n(c1=O)C[C@H]1C[C@@H]2CN(C(=O)c2cncnc2)C1	i
Cc1nc(-c2ccc(F)cc2)cc([C@H]2CN3CC[C@H]2C[C@@H]3CNS(=O)(=O)Cc2ccccc2)n1	i
CSc1cccc(NC(=O)NC[C@H]2C[C@@H]3CCN2C[C@@H]3CN2CCC(Cc3ccccc3)CC2)c1	i
COc1ccc2[nH]cc(CCNCc3ccc(OC)c(OC)c3)c2c1	i
COc1ccccc1CCNCc1cccs1	i
COc1ccc(-c2cc([C@H]3CN4CC[C@H]3C[C@@H]4CNC(=O)NC(C)C)nc(C)n2)cc1OC	32µM*
COc1cc2c(cc1OCc1ccccc1)NC(=O)C21CCN(Cc2ccccn2)CC1	i
Cc1nc(-c2ccco2)cc([C@H]2CN3CC[C@H]2C[C@@H]3CNC(=O)C2CC2)n1	35µM*
CC(Cc1ccc(Cl)cc1)NC(=O)CCCNC(=O)C1CC1 (stereo not given)	i
Cn1cc(C(=O)OCC(=O)NC2CC2)c2ccccc21	i
O=C(N1[C@H]2CC[C@@H]1c1cnc(-c3ccc(F)cc3)nc1C2)C1(c2ccccc2)CC1	i
SMILES	KDM5B inhibitor
COc1ccc(C(C#N)C(C)=O)cc1 (stereo not given)	i
C=CCN1CCN(C(=O)Cc2ccc(F)cc2)CC1	i
N#Cc1ccc(CN2CCC(c3c[nH]c4ccccc34)CC2)cc1	i
CCC(CC)c1cc([C@H]2CN3CC[C@H]2C[C@@H]3CNC(=O)Cc2cccs2)nc(-c2ccncc2)n1	i
Cc1ccc(NC(=O)N2C[C@@H]3C[C@H](C2)c2c(-c4cccs4)ccc(=O)n2C3)cc1	i
CC(=O)Nc1ccc(S(=O)(=O)NC[C@H]2C[C@@H]3CCN2C[C@@H]3c2cc(-c3ccc(N(C)C)cc3)nc(C)n2)cc1	20µM*
COc1cccc(N2CC3CCC(C2)N3CC(F)(F)F)n1	100µM*
NC(=O)CN1C(=O)CO[C@H]2CN(Cc3ccccn3)C[C@H]21	i
COc1cc2c(cc1OCc1ccncc1)NC(=O)C21CCN(C(=O)c2cccnc2)CC1	i
COc1cc2c(cc1OCc1ccccc1)NC(=O)C21CCN(C(=O)c2ccccc2)CC1	i
O=C1CO[C@H]2CN(Cc3cccnc3)C[C@H]2N1	i
O=C1NC2(CCN(Cc3ccccn3)C2)Oc2ccccc21 (stereo not given)	i
COc1cc2c(cc1Oc1cccc(N(C)C)c1)NC(=O)C21CCN(Cc2cccc(O)c2)CC1	i
CC(C)(O)c1cn(C[C@H]2C[C@@H]3CCN2C[C@@H]3C(=O)Nc2ccccc2)nn1	i
Cc1cc(O)c2c(C)c(CC(=O)N3CCN(C)CC3)c(=O)oc2c1	i
Cc1ncc2c(n1)C[C@@H]1CC[C@H]2N1C(=O)c1cccs1	i
O=C(C1CCCCC1)N1C[C@@H]2C[C@H](C1)c1ccc(-c3cccc(C(F)(F)F)c3)c(=O)n1C2	32µM*
C#C[C@H]1CN2CC[C@H]1C[C@@H]2CNC(=O)Nc1cccc(C(F)(F)F)c1	i
COc1cc2c(cc1CCc1ccccc1)N([S+](=O)([O-])c1ccc3c(c1)CCO3)CC21CCN(C(C)=O)CC1	28µM*
CSCC(=O)N1C[C@@H]2C[C@H](C1)c1ccc(-c3cccc(C(F)(F)F)c3)c(=O)n1C2	35µM*
CCCNC(=O)OC[C@H]1C[C@@H]2CCN1C[C@@H]2c1cc(-c2cccs2)nc(C)n1	i
O=C(c1ccc(F)cc1)N1C[C@@H]2C[C@H](C1)c1ccc(C3CCCCC3)c(=O)n1C2	32µM*
O=C(Nc1ccc(=O)n2c1[C@@H]1C[C@@H](CN(S(=O)(=O)c3ccccc3)C1)C2)c1ccco1	i
CSCC(=O)N1C[C@@H]2C[C@H](C1)c1c(-c3ccc(NC(C)=O)cc3)ccc(=O)n1C2	28µM*
CC(=O)N1CCC2(CC1)C(=O)NN=C2c1cccnc1	i
SMILES	KDM5B inhibitor
O=C1CC(CO)CN1 (stereo not given)	i
COc1cccc(CC(=O)N2CCN(CCC(=O)NC(N)=O)CC2)c1	i
Clc1cc(CNC2CN3CCC2CC3)cc(Cl)c1OCc1ccccc1 (stereo not given)	i
CCn1ccc(C(=O)N2CCC3(CC2)c2nccn2-c2ccccc2CN3CC(C)C)n1	i
CC(OC(=O)c1cn(C)c2ccccc12)C(=O)NC(N)=O (stereo not given)	i
CC(C)(c1ccccc1)c1ccc(O)c(C(C)(C)c2ccccc2)c1	i
C/C(=N/NC(N)=S)c1ccc(Cl)cc1	i
Cc1nc(-c2ccccc2)cc([C@H]2CN3CC[C@H]2C[C@@H]3CNC(=O)CCCC(=O)O)n1	i
O=[S+]1([O-])NC2(CCN(Cc3ccccn3)C2)COc2ccncc21 (stereo not given)	i
COc1cc2c(cc1CCc1ccccc1)N(C(=O)c1ccc3[nH]ccc3c1)CC21CCN(C(C)=O)CC1	i
O=C1Nc2ccccc2C12CCN(Cc1ccc(C(F)(F)F)cc1)CC2	i
O=Cc1cccc2ccccc12	i
CC(NCCc1ccccc1)c1ccccc1 (stereo not given)	i
c1ccc(CCNC2CCCCCCC2)cc1	i
O=C(O)COCC(=O)N1C[C@@H]2C[C@H](C1)c1ccc(-c3cccc(C(F)(F)F)c3)c(=O)n1C2	32µM*
O=C(c1ccc(F)cc1)N1C[C@@H]2C[C@H](C1)c1ccc(-c3cncnc3)c(=O)n1C2	40µM*
COCCNC(=O)NC(=O)CCl	i
CC(C)c1ccc(NC(=O)OC[C@H]2C[C@@H]3CCN2C[C@@H]3c2cc(C3CCCC3)nc(-c3ccncc3)n2)cc1	i
CC(C)N(C(=O)CN1CC=C(c2c[nH]c3ccccc23)CC1)C(C)C	i
